Assay results: the supplement of paper PMC6331611
Several values for one entry are separate records, joined by “and”; a condition that tells them apart may be missing. Equal values may be shown once. ± gives the standard deviation of the averaged measurements. The full ranking holds about 1,600 compounds; the median of “normalized intracellular growth (luminescence, IQM-normalized) in RAW264.7 macrophages” is about 1, and the lowest 2% start at about 0.43. The entries come from a sample that favours the lowest values as a whole.

Tested on: Salmonella enterica serovar Typhimurium SL1344
Test: normalized intracellular growth (luminescence, IQM-normalized) in RAW264.7 macrophages (fraction of plate interquartile mean); higher = more bacterial growth (less inhibition)
Conditions: 10 µM

| Compound | normalized intracellular growth (time point: T3 (3 h)) | normalized intracellular growth (time point: Tfinal (~6 h)) |
| --- | --- | --- |
| C[C@]12C=CC(=O)C=C1CC[C@@H]1[C@@H]2[C@@H](O)C[C@@]2(C)[C@H]1CC[C@]2(O)C(=O)COC(=O)CCC(=O)O | 1.02 ± 0.016 | 0.815 ± 0.11 |
| CN(C)[C@@H]1C(O)=C(C(=O)NCN2CCCC2)C(=O)[C@@]2(O)C(O)=C3C(=O)c4c(O)cccc4[C@@](C)(O)[C@H]3C[C@@H]12 | 0.973 ± 0.013 | 0.683 ± 0.41 |
| CCN(CC)CCNC(=O)c1ccc(NC(C)=O)cc1 | 1.03 ± 0.065 | 1 ± 0.12 |
| Cn1nnnc1SCC1=C(C(=O)O)N2C(=O)[C@@H](NC(=O)[C@H](O)c3ccccc3)[C@H]2SC1 | 1.08 ± 0.041 | 1.02 ± 0.17 |
| CSCC[C@H](NC(=O)[C@H](Cc1c[nH]c2ccccc12)NC(=O)CCNC(=O)OC(C)(C)C)C(=O)N[C@@H](CC(=O)O)C(=O)N[C@@H](Cc1ccccc1)C(N)=O | 1 ± 0.04 | 0.827 ± 0.23 |
| CCC(=O)Oc1ccc2c(c1)CC[C@@H]1[C@@H]2CC[C@]2(C)[C@@H](OC(=O)CC)CC[C@@H]12 | 0.977 ± 0.092 | 0.934 ± 0.089 |
| CC[C@H]1OC(=O)[C@H](C)[C@@H](O[C@H]2C[C@@](C)(OC)[C@@H](O)[C@H](C)O2)[C@H](C)[C@@H](O[C@@H]2O[C@H](C)C[C@H](N(C)C)[C@H]2O)[C@](C)(O)C[C@@H](C)/C(=N\OCOCCOC)[C@H](C)[C@@H](O)[C@]1(C)O | 1.06 ± 0.03 | 0.825 ± 0.42 |
| O=c1[nH]cnc2c1ncn2[C@@H]1O[C@H](CO)[C@@H](O)[C@H]1O | 0.917 ± 0.048 | 0.976 ± 0.13 |
| O=C(O)c1ccc[n+]([O-])c1 | 0.967 ± 0.051 | 1.05 ± 0.023 |
| CCn1cc(C(=O)O)c(=O)c2cnc(N3CCNCC3)nc21 | 0.974 ± 0.034 | 0.533 ± 0.082 |
| COc1cc2c3cc1Oc1cc(ccc1O)C[C@@H]1c4c(cc(OC)c(O)c4Oc4ccc(cc4)C[C@@H]3N(C)CC2)CC[N+]1(C)C | 0.937 ± 0.083 | 0.976 ± 0.16 |
| C[N+](C)(C)CC(O)CC(=O)[O-] (stereo unspecified) | 0.978 ± 0.032 | 0.91 ± 0.16 |
| CO/N=C1\CN(c2nc3c(cc2F)c(=O)c(C(=O)O)cn3C2CC2)CC1CN (stereo unspecified) | 0.967 ± 0.014 | 1.15 ± 0.048 |
| COc1c(N2C[C@@H]3CCCN[C@@H]3C2)c(F)cc2c(=O)c(C(=O)O)cn(C3CC3)c12 | 1.41 ± 0.1 | 0.00827 ± 0.001 |
| COc1ccc2cc(C(C)C(=O)O)ccc2c1 (stereo unspecified) | 1.04 ± 0.036 | 1.09 ± 0.089 |
| O=C(NCCCN1CCOCC1)c1ccc(Cl)cc1 | 1.25 ± 0.11 | 1.35 ± 0.15 |
| CN(C)c1ccc(O)c2c1C[C@H]1C[C@H]3[C@H](N(C)C)C(O)=C(C(N)=O)C(=O)[C@@]3(O)C(O)=C1C2=O | 1.01 ± 0.091 | 0.33 ± 0.14 |
| Nc1nc(N)c2nc(CNc3ccc(C(=O)N[C@@H](CCC(=O)O)C(=O)O)cc3)cnc2n1 | 0.994 ± 0.021 | 1.09 ± 0.15 |
| N[C@@H](Cc1ccc(O)cc1)C(=O)O | 0.934 ± 0.037 | 0.846 ± 0.31 |
| O=C(CCCN1CCC(O)(c2ccc(Br)cc2)CC1)c1ccc(F)cc1 | 0.391 ± 0.23 | 1.28 ± 0.14 |

| Compound | normalized intracellular growth (time point: T3 (3 h)) | normalized intracellular growth (time point: Tfinal (~6 h)) |
| --- | --- | --- |
| COc1ccc(C(=O)c2ccccc2O)c(O)c1 | 1 ± 0.047 | 1.24 ± 0.031 |
| CN(C)CCc1c[nH]c2ccc(CS(=O)(=O)N3CCCC3)cc12 | 0.989 ± 0.027 | 1.14 ± 0.15 |
| Cc1cc(O)cc(C)c1Cl | 1.03 ± 0.075 | 1.11 ± 0.071 |
| CC1=CC(=O)NS(=O)(=O)O1 | 1.06 ± 0.077 | 1.04 ± 0.089 |
| O=C(O)/C=C/C(=O)O | 1.14 ± 0.1 | 1.03 ± 0.16 |
| O=c1cc[nH]c(=O)[nH]1 | 0.935 ± 0.09 | 0.9 ± 0.052 |
| O=C(O)c1cn(C2CC2)c2cc(N3CCNCC3)c(F)cc2c1=O | 1.14 ± 0.019 | 0.0127 ± 0.00088 |
| CC1CCc2cc(F)cc3c(=O)c(C(=O)O)cn1c23 (stereo unspecified) | 0.937 ± 0.026 | 0.389 ± 0.025 |
| CN(C)CC[C@@H](c1ccc(Cl)cc1)c1ccccn1 | 1 and 1.05 | 1.01 and 0.736 |
| C[C@@H]1C[C@H]2[C@@H]3CCC4=CC(=O)C=C[C@]4(C)[C@@]3(F)[C@@H](O)C[C@]2(C)[C@@]1(O)C(=O)CO | 1 ± 0.062 | 0.99 ± 0.075 |
| NC(=O)CCCCC1CCSS1 (stereo unspecified) | 0.996 ± 0.093 | 0.817 ± 0.12 |
| CCCCC/C=C/CCC(=O)N[C@H]1[C@H](Oc2c3cc4cc2Oc2ccc(cc2Cl)[C@@H](O[C@@H]2O[C@H](CO)[C@@H](O)[C@H](O)[C@H]2NC(C)=O)[C@@H]2NC(=O)[C@H](NC(=O)[C@@H]4NC(=O)[C@H]4NC(=O)C(Cc5ccc(c(Cl)c5)O3)NC(=O)[C@H](N)c3ccc(O)c(c3)Oc3cc(O)cc4c3)c3ccc(O)c(c3)-c3c(OC4O[C@H](CO)[C@@H](O)[C@H](O)[C@@H]4O)cc(O)cc3[C@@H](C(=O)O)NC2=O)O[C@H](CO)[C@@H](O)[C@@H]1O (stereo partly drawn) [TEICOPLANIN [A(2-1) shown]] | 0.955 ± 0.07 | 1.07 ± 0.065 |
| CCCCCCOC(=O)NC(=N)c1ccc(NCc2nc3cc(C(=O)N(CCC(=O)OCC)c4ccccn4)ccc3n2C)cc1 | 1.02 ± 0.01 | 0.97 ± 0.034 |
| O=S(=O)(O)CCCS(=O)(=O)O | 1.01 ± 0.095 | 0.9 ± 0.34 |
| CCn1cc(C(=O)O)c(=O)c2cc(F)c(N3CCN(C)CC3)cc21 | 1.11 ± 0.11 | 0.012 ± 0.0031 |
| O=C(O)c1cn(-c2ccc(F)cc2)c2cc(N3CCNCC3)c(F)cc2c1=O | 1.1 ± 0.081 | 0.00781 ± 0.0016 |
| Nc1nccs1 | 1.03 ± 0.072 | 0.911 ± 0.12 |
| CN(C)[C@@H]1C(O)=C(C(N)=O)C(=O)[C@@]2(O)C(O)=C3C(=O)c4c(O)cccc4[C@@](C)(O)[C@H]3C[C@@H]12 | 0.598 ± 0.062 | 0.209 ± 0.048 |
| CC1=C(C)C(=O)C(C(CCCCCC(=O)O)c2ccccc2)=C(C)C1=O (stereo unspecified) | 0.994 ± 0.042 | 1.18 ± 0.085 |
| C[C@H]1[C@H](OC(=O)CCC(=O)O)O[C@@H]2O[C@@]3(C)CC[C@H]4[C@H](C)CC[C@@H]1[C@@]24OO3 | 0.899 ± 0.045 | 0.869 ± 0.028 |

| Compound | normalized intracellular growth (time point: T3 (3 h)) | normalized intracellular growth (time point: Tfinal (~6 h)) |
| --- | --- | --- |
| Nc1nc(=O)[nH]cc1F | 1.07 ± 0.058 | 1.28 ± 0.1 |
| C[C@H]1c2cccc(O)c2C(=O)C2=C(O)[C@]3(O)C(=O)C(C(N)=O)=C(O)[C@@H](N(C)C)[C@@H]3[C@@H](O)[C@@H]21 | 0.73 ± 0.065 | 0.173 ± 0.025 |
| CCCCCCCCCCOc1cc2c(O)c(C(=O)OCC)cnc2cc1OCC | 0.942 ± 0.08 | 0.973 ± 0.13 |
| CC(=O)OCC1=C(C(=O)O)N2C(=O)[C@@H](NC(=O)Cc3cccs3)[C@H]2SC1 | 0.979 ± 0.037 | 1.01 ± 0.027 |
| CC(C)(C)C(=O)C(Oc1ccc(Cl)cc1)n1ccnc1 (stereo unspecified) | 1.042 ± 0.0043 | 1.12 ± 0.016 |
| NC1CCN(c2c(F)cc3c(=O)c(C(=O)O)cn(C4CC4)c3c2Cl)C1 (stereo unspecified) | 1.49 ± 0.071 | 0.00632 ± 0.00035 |
| COCC1=C(C(=O)OC(C)OC(=O)OC(C)C)N2C(=O)[C@@H](NC(=O)/C(=N\OC)c3csc(N)n3)[C@H]2SC1 (stereo partly specified) | 0.953 ± 0.066 | 1.06 ± 0.2 |
| CN(C)c1cc(NC(=O)CNC(C)(C)C)c(O)c2c1C[C@H]1C[C@H]3[C@H](N(C)C)C(O)=C(C(N)=O)C(=O)[C@@]3(O)C(O)=C1C2=O | 1.01 ± 0.05 | 1.02 ± 0.18 |
| CC1=C(C/C=C(\C)CCC[C@H](C)CCC[C@H](C)CCCC(C)C)C(=O)c2ccccc2C1=O | 0.968 ± 0.067 | 1.08 ± 0.064 |
| OCc1cccnc1 | 1.056 ± 0.0048 | 0.97 ± 0.051 |
| CCCCCCCCCCC[C@@H](C[C@@H]1OC(=O)[C@H]1CCCCCC)OC(=O)[C@H](CC(C)C)NC=O | 0.987 ± 0.091 | 1.21 ± 0.048 |
| O=C1c2c(O)cc(CO)cc2C(OC2OC(CO)C(O)C(O)C2O)c2cccc(OC3OC(CO)C(O)C(O)C3O)c21 (stereo unspecified) [CASANTHRANOL [cascaroside A shown]] | 0.997 ± 0.016 | 0.857 ± 0.041 |
| CCN[C@@H]1C[C@H](N)[C@@H](O[C@H]2OC(CN)=CC[C@H]2N)[C@H](O)[C@H]1O[C@H]1OC[C@](C)(O)[C@H](NC)[C@H]1O | 0.986 ± 0.033 | 0.632 ± 0.25 |
| CCn1cc(C(=O)O)c(=O)c2cnc(N3CCCC3)nc21 | 0.929 ± 0.0075 | 1.04 ± 0.053 |
| O=S(=O)(O)CCSSCCS(=O)(=O)O | 1.02 ± 0.061 | 0.986 ± 0.18 |
| CC(=O)OCC(=O)[C@@]1(O)CC[C@H]2[C@@H]3CCC4=CC(=O)C=C[C@]4(C)[C@H]3[C@@H](O)C[C@@]21C | 0.822 ± 0.19 | 0.823 ± 0.06 |
| CC=CC1=C(C(=O)O)N2C(=O)[C@@H](NC(=O)[C@H](N)c3ccc(O)cc3)[C@H]2SC1 | 1.06 ± 0.039 | 0.738 ± 0.11 |
| NC[C@@H]1CC[C@@H](N)[C@@H](O[C@H]2[C@H](O)[C@@H](O[C@H]3O[C@H](CO)[C@@H](O)[C@H](N)[C@H]3O)[C@H](N)C[C@@H]2N)O1 | 1.04 ± 0.023 | 0.976 ± 0.13 |
